Assay [1] in a line: qHTS of pediatric cancer cell lines to identify multiple opportunities for drug repurposing: Primary screen for TC32 cells (AID 1347089). For activity change, negative = cytotoxic: % is set by controls: 0 for no effect and ±100 for the full control effect. Note: nearly all actives have a fitted effect of over 60% in size. Note: potency is the fitted concentration of half-maximal effect. In outline:
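A viability screen of TC32 cells was run over 48 h, with primary MIPE doses spanning 0.78 nM–46 µM and NPC doses 0.59 nM–46 µM. ATP luminescence (CellTiter-Glo) served as the read-out.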
(In qHTS, concentration-response curves come from the screen itself.)

Assay [2] in a line: qHTS of pediatric cancer cell lines to identify multiple opportunities for drug repurposing: Primary screen for DAOY cells (AID 1347090).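 For activity change, negative = cytotoxic: series mostly up to about 46 µM; plate controls were DMSO for no effect and bortezomib for full effect.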 Note: nearly all actives have a fitted effect of over 55% in size. Note: potency is the fitted concentration of half-maximal effect. In outline:
(§1)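 Cell viability, CellTiter-Glo luminescence; 500-1,000 cells/well, 8- or 11-point titration, 48 h compound exposure at 37 degrees C, 5% CO2. Controls: DMSO neutral, bortezomib 2.3 µM final as positive.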

The nature of assay [3]: qHTS of pediatric cancer cell lines to identify multiple opportunities for drug repurposing: Primary screen for SJ-GBM2 cells (AID 1347091).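 Note: plate controls were DMSO neutral control for no effect and bortezomib for full effect.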 Summed up: as §1
A short description of assay [4]: qHTS of pediatric cancer cell lines to identify multiple opportunities for drug repurposing: Primary screen for A673 cells (AID 1347092). For activity change, negative = cytotoxic: % is set by controls: 0 for no effect and ±100 for the full control effect. Note: nearly all actives have a fitted effect of over 45% in size. Note: potency is the fitted concentration of half-maximal effect. In outline: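 Titration-based qHTS on A673 cells: MIPE compounds spanned 11 points (0.78 nM to 46 µM final), NPC compounds 8 points (0.59 nM to 46 µM final). Viability after 48 h was measured by ATP luminescence.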
The nature of assay [5]: qHTS of pediatric cancer cell lines to identify multiple opportunities for drug repurposing: Primary screen for NB-EBc1 cells (AID 1347095).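 For activity change, negative = cytotoxic: plate controls were DMSO neutral control for no effect and bortezomib for full effect.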 Note: potency is the fitted concentration of half-maximal effect. Summed up:
(§2)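 Cells seeded at 500-1,000 cells/well in growth media, rested 5 hours at 37 degrees C, 5% CO2, then dosed; MIPE compounds at 11-point (from 0.78 nM) and NPC at 8-point (from 0.59 nM) final concentrations. Viability by CellTiter-Glo luminescence after 48 hours.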

Assay [6] can be described thus: qHTS of pediatric cancer cell lines to identify multiple opportunities for drug repurposing: Primary screen for U-2 OS cells (AID 1347096).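 For activity change, negative = cytotoxic: plate controls were DMSO wells for no effect and bortezomib positive control wells for full effect.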 Note: nearly all actives have a fitted effect of over 50% in size. Note: potency is the fitted concentration of half-maximal effect. Summed up: (§3)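 Cells (500-1,000/well) rested 5 h, then received compounds for 48 h; metabolically active cells were measured by CellTiter-Glo luminescence. Final concentrations spanned up to 46 µM (MIPE, 11-point) or 0.59 nM-46 µM (NPC, 8-point) in primary screens, 11-point in follow-ups.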

Assay [7] is described as follows: qHTS of pediatric cancer cell lines to identify multiple opportunities for drug repurposing: Primary screen for LAN-5 cells (AID 1347100).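 For activity change, negative = cytotoxic: plate controls were DMSO neutral control for no effect and bortezomib positive control for full effect.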 Note: potency is the fitted concentration of half-maximal effect. In outline: as §3
Assay [8] can be described thus: qHTS of pediatric cancer cell lines to identify multiple opportunities for drug repurposing: Primary screen for BT-12 cells (AID 1347101).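 For activity change, negative = cytotoxic: plate controls were DMSO for no effect and bortezomib positive control for full effect.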 Note: nearly all actives have a fitted effect of over 25% in size. Note: potency is the fitted concentration of half-maximal effect. Summed up: as §3
A short description of assay [9]: qHTS of pediatric cancer cell lines to identify multiple opportunities for drug repurposing: Primary screen for Rh18 cells (AID 1347102). For activity change, negative = cytotoxic: % is set by controls: 0 for no effect and ±100 for the full control effect. Note: nearly all actives have a fitted effect of over 65% in size. Note: potency is the fitted concentration of half-maximal effect. Summed up: as §3
Assay [10] can be described thus: qHTS of pediatric cancer cell lines to identify multiple opportunities for drug repurposing: Primary screen for OHS-50 cells (AID 1347103).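 For activity change, negative = cytotoxic: plate controls were DMSO neutral control for no effect and bortezomib positive control for full effect.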 Note: nearly all actives have a fitted effect of over 40% in size. Note: potency is the fitted concentration of half-maximal effect. In outline:
as §3

Assay [11] can be described thus: qHTS of pediatric cancer cell lines to identify multiple opportunities for drug repurposing: Primary screen for RD cells (AID 1347104).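 For activity change, negative = cytotoxic: plate controls were DMSO for no effect and bortezomib for full effect.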 Note: nearly all actives have a fitted effect of over 55% in size. Note: potency is the fitted concentration of half-maximal effect. Summed up:
as §2

The nature of assay [12]: qHTS of pediatric cancer cell lines to identify multiple opportunities for drug repurposing: Primary screen for SK-N-MC cells (AID 1347093).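 For activity change, negative = cytotoxic: series mostly up to about 46 µM; plate controls were DMSO neutral control for no effect and bortezomib for full effect.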 Note: potency is the fitted concentration of half-maximal effect. Summed up:
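Metabolically active cells were quantified by ATP-dependent luminescence (CellTiter-Glo, 15 min at room temperature) following 48 h treatment. Cells had been plated at 500-1,000 per well and settled for 5 h beforehand.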

Assay [13] in a line: qHTS of pediatric cancer cell lines to identify multiple opportunities for drug repurposing: Primary screen for BT-37 cells (AID 1347094).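 For activity change, negative = cytotoxic: series mostly up to about 57 µM; plate controls were DMSO for no effect and bortezomib for full effect.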 Note: potency is the fitted concentration of half-maximal effect. In outline: as §2
Assay [14] can be described thus: qHTS of pediatric cancer cell lines to identify multiple opportunities for drug repurposing: Primary screen for Saos-2 cells (AID 1347097). For activity change, negative = cytotoxic: % is set by controls: 0 for no effect and ±100 for the full control effect. Note: nearly all actives have a fitted effect of over 40% in size. Note: potency is the fitted concentration of half-maximal effect. In outline: as §2
Assay [15] in a line: qHTS of pediatric cancer cell lines to identify multiple opportunities for drug repurposing: Primary screen for SK-N-SH cells (AID 1347098). Note: nearly all actives have a fitted effect of over 65% in size. Note: potency is the fitted concentration of half-maximal effect. In outline:
as §3

A short description of assay [16]: qHTS of pediatric cancer cell lines to identify multiple opportunities for drug repurposing: Primary screen for NB1643 cells (AID 1347099).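 For activity change, negative = cytotoxic: plate controls were DMSO neutral control for no effect and bortezomib positive control for full effect.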 Note: nearly all actives have a fitted effect of over 50% in size. Note: potency is the fitted concentration of half-maximal effect. In outline:
as §2

Results filed as inconclusive are left out. Unmarked numbers belong to inactive results. Activity calls are given as the source filed them. Calls come from the whole dose curve; as a rule, active = well fitted curve in the direction sought with a large enough effect; inconclusive = small, poorly fitted or top-dose-only effect, or another doubt; inactive = no such curve, though single readings can be large; an effect the other way counts as inactive or inconclusive.

As for `CCCCc1cc2ccccc2c(OCCN(C)C)n1`, the Potency result in assay [1], in assay [2], in assay [3], in assay [4], in [5] and in assay [6] was “inactive” in each case. Further, the Potency result in assay [7], in assay [8], in [9] and in [11] was “inactive” each time. The Potency in assay [10] is 15.5 µM (active).

For `CCCCOC(=O)CC(CC(=O)OCCCC)(OC(C)=O)C(=O)OCCCC`, the Potency entry in [1], in assay [2], in assay [4], in [12], in [13] and in assay [5] was “inactive” each time. Besides, the Potency entry in [6], in assay [14], in assay [15], in [16], in [7] and in [8] was “inactive” in each case. The Potency entry in [9] and in [11] was “inactive” throughout.

For `Cc1ccc(O)c([C@H](CCN(C(C)C)C(C)C)c2ccccc2)c1`, the Potency result in assay [1], in [2], in assay [3], in assay [4], in assay [13] and in assay [6] was “inactive” in each case. Further, the Potency entry in [14], in [16], in assay [7] and in [9] was “inactive” throughout.

As for `CCOC(=O)Nc1ccc2c(c1)N(C(=O)CCN1CCOCC1)c1ccccc1S2`, the Potency entry in assay [1], in [2], in assay [3], in [4], in [5] and in [6] was “inactive” in each case. Moreover, the Potency entry in assay [15], in assay [16], in assay [7], in [8], in assay [9] and in assay [10] was “inactive” throughout.

As for `O=C(O)C1(C(=O)O)CCC1.[NH2-].[NH2-].[Pt+2]`, the Potency entry in [1], in [2], in assay [3], in assay [4], in assay [5] and in [6] was “inactive” throughout. The Potency entry in [14], in assay [15], in assay [16], in assay [7], in assay [8] and in [9] was “inactive” throughout. In addition, the Potency result in [10] and in [11] was “inactive” each time.

For `C[N+]1(CC2COC(c3ccccc3)(C3CCCCC3)O2)CCCCC1` (stereo not drawn), the Potency result in assay [1], in assay [2], in assay [3], in assay [4], in assay [5] and in [6] was “inactive” in each case. Besides, the Potency result in [14], in assay [15], in assay [16], in [7], in assay [9] and in assay [11] was “inactive” in each case.

For the molecule `C#C[C@]1(O)CC[C@H]2[C@@H]3[C@H](C)CC4=C(CCC(=O)C4)[C@H]3CC[C@@]21C`, the Potency result in assay [1], in assay [2], in assay [3], in assay [4], in assay [13] and in assay [6] was “inactive” throughout. The Potency result in [14], in assay [15], in [16], in assay [7], in [9] and in assay [10] was “inactive” throughout. The Potency entry in assay [11] is “inactive”.

Consider `CCCCN=C(N)N=C(N)N`, for which the Potency entry in assay [1], in assay [2], in assay [3], in assay [12], in assay [13] and in assay [5] was “inactive” throughout. Further, the Potency entry in assay [6], in assay [14], in assay [15], in [7], in assay [8] and in assay [9] was “inactive” each time. Moreover, the Potency entry in assay [11] was “inactive”.

For the molecule `CC(=O)O[C@H]1C[C@@H]2CC[C@@H]3[C@H](CC[C@@]4(C)[C@H]3C[C@H]([N+]3(C)CCCCC3)[C@@H]4OC(C)=O)[C@@]2(C)C[C@@H]1N1CCCCC1`, the Potency result in [1], in assay [2], in assay [3], in [4], in assay [13] and in [6] was “inactive” throughout. Besides, the Potency result in assay [15], in assay [16], in [7], in assay [8], in assay [9] and in [10] was “inactive” throughout. Further, the Potency result in assay [11] was “inactive”.

Take `CC(C)NCC(O)c1ccc2ccccc2c1` (stereo not drawn): the Potency entry in [1], in assay [2], in assay [3], in [4], in assay [5] and in assay [6] was “inactive” throughout. Moreover, the Potency entry in [14], in assay [15], in [16], in assay [7], in assay [8] and in assay [9] was “inactive” each time. The Potency entry in [10] and in [11] was “inactive” in each case.

In the case of `CN1CCN(C2=Nc3cc(F)ccc3Cc3ccccc32)CC1`, the Potency result in assay [1], in assay [2], in assay [3], in [4], in assay [5] and in assay [7] was “inactive” each time.

For the molecule `NC(=O)C1(N2CCCCC2)CCN(CCCC(=O)c2ccc(F)cc2)CC1`, the Potency result in assay [1], in assay [2], in assay [4], in [12], in [13] and in [5] was “inactive” throughout. In addition, the Potency entry in assay [6], in assay [14], in assay [15], in assay [7], in [8] and in assay [9] was “inactive” throughout. The Potency entry in assay [10] and in assay [11] was “inactive” throughout.

Regarding `O=C(NCCc1c[nH]c2ccccc12)c1cccnc1`, the Potency result in assay [1], in [2], in [4], in assay [12], in [13] and in assay [6] was “inactive” each time. Moreover, the Potency entry in assay [14], in assay [15], in [16], in assay [7], in assay [8] and in assay [9] was “inactive” in each case. In addition, the Potency entry in [10] and in [11] was “inactive” throughout.

With `CCN1/C(=C/C=C/c2sc3ccccc3[n+]2CC)Sc2ccccc21`, the Potency in [1] was 1.29 µM (active); in assay [2], 1.16 µM (active); in [4], 0.58 µM (active); in assay [12], 1.3 µM (active); in assay [13], 1.35 µM (active); in [6] it was 9.2 µM (active). The Potency was 0.92 µM (active) in assay [14]; 1.89 µM (active) in assay [15]; 0.601 µM (active) in assay [8]; 1.03 µM (active) in assay [9]; 0.601 µM (active) in assay [10]; 1.16 µM (active) in assay [11].

As to `N=C(N)N1CCc2ccccc2C1`, the activity change, negative = cytotoxic in [1] is 1.67% [at 4.81 µM]; in [2] it was -21.6% [at 4.84 µM]; in assay [4] it was -18% [at 4.84 µM]; in assay [12] it was -27.9% [at 4.84 µM]; in assay [13], -4.38% [at 6.03 µM]; in [6] it was -4.95% [at 4.84 µM]. Moreover, the activity change, negative = cytotoxic in [15] was -21.9% [at 6 µM]; in assay [16], -5.24% [at 4.84 µM]; in assay [7], -2.04% [at 4.84 µM]; in assay [9], 1.68% [at 4.84 µM]; in assay [11], -9.62% [at 4.84 µM].

Turning to `NC(N)=NN=C(/C=C/c1ccc([N+](=O)[O-])o1)/C=C/c1ccc([N+](=O)[O-])o1`, the Potency in assay [1] is 6.64 µM (active); in assay [2], 10.6 µM (active); in assay [4] it was 1.06 µM (active); in assay [13], 11 µM (active); in [5], 5.31 µM (active); in [15] it was 3.86 µM (active). In addition, the Potency in assay [16] is 15 µM (active); in assay [7] it was 2.11 µM (active); in assay [9], 1.19 µM (active); in assay [11], 0.841 µM (active).

(Values after PubChem BioAssay (NCATS).)
